# Source: PubChem BioAssay (Tox21)
# Results filed as inconclusive are left out. Values without a mark were called inactive. Active and inactive are the calls of the source. The call rests on the fitted dose curve; in most records, active means well fitted cell-killing curve with a large enough effect in the repeat runs; inconclusive means weak or mixed curves, or effect the other way; inactive means no such curve, though single readings can be large or run the other way.
# Assay: qHTS assay to identify small molecule agonists of the estrogen receptor alpha (ER-alpha) signaling pathway in the presence of an antagonist - cell viability counter screen (AID 1259386);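 further: cells exposed to compounds for 22 h at 37 °C before the viability read; nearly all actives have a fitted effect of over 30% in size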
# Settings: VM7Luc4E2 viability, CellTiter-Fluor fluorescence, 22 h; series mostly up to 92.4 µM; activity change, negative = cytotoxicity: at the top concentration
# Source text: National Center for Advancing Translational Sciences [NCATS]
# NIH Chemical Genomics Center [NCGC]
# U.S. Environmental Protection Agency [EPA]
# National Institutes of Environmental Health Sciences [NIEHS]
# National Toxicology Program [NTP]
# U.S. Food and Drug Administration [FDA]
# Estrogen receptor (ER), a member of nuclear hormone receptor plays an important role in development, metabolic homeostasis and reproduction. Two subtypes of ER, ER-alpha and ER-beta, have similar expression patterns with some uniqueness in both types. Endocrine disrupting chemicals (EDCs) and their interactions with steroid hormone receptors like ER causes disruption of normal endocrine function. Therefore, it is important to understand the effect of environmental chemicals in ER signaling pathway. For identifying ER agonists, VM7Luc4E2 cell line has been used in the current assay.
# VM7Luc4E2 cell line (provided by Denison MS, University of California) endogenously expresses full-length ER-alpha and is stably transfected with a plasmid containing four estrogen responsive elements (ERE) upstream of a luciferase reporter gene. This current screening for measuring luciferase reporter gene activity using VM7Luc4E2 cells against Tox21 10K library collection is a confirmation study on agonist mode screening in presence of ER-antagonist (ICI-182,780) at 10.0nM final concentration. The cytotoxicity of the compounds was tested in parallel by measuring the cell viability using CellTiter-Fluor assay system (Promega, Madison, WI) in the same wells.
# Tox21 Assay Protocol Summary:
# VM7Luc4E2 cells were cultured in phenol red free assay medium containing 10% charcoal stripped FBS for 5 days prior to the assay. The cells were dispensed at 4,000 cells in 4uL of assay medium per well into white wall/solid-bottom 1536-well plates (Corning Life Sciences, Corning, NY) using a Multidrop Combi (Thermo Fisher Scientific Inc., Waltham, MA) dispenser. After the assay plates were incubated at 37C and 5% CO2 for 24hr, 1uL of 10.0nM (final concentration) ICI-182,780 or assay buffer was added using two separate tips of Flying Reagent Dispenser (FRD, Aurora Discovery, San Diego, CA). Then 23nL of compounds dissolved in DMSO at 15 concentrations and positive controls or DMSO only was transferred to the assay plates by a Pintool station (Wako, San Diego, CA). The assay plates were incubated at 37C and 5% CO2 for 22hr. After 21hr incubation at 37C, 1uL/well CellTiter-Fluor reagent (Promega Corporation, Madison, WI) was added to each well using FRD and after 1hr incubation at 37C and 5% CO2, the fluorescence signal was measured on ViewLux plate reader (PerkinElmer, Shelton, CT).
# On the % scale 0 is the no-effect control and ±100 the full control effect; potency means the concentration at half of the fitted maximal effect.
SMILES,"activity change, negative = cytotoxicity",Potency
CC(O)C#CC(C)O (stereo not given),1.12%,–
N[C@@H](CSSC[C@H](N)C(=O)O)C(=O)O,7.62% [at 0.349 µM],–
CCN(CC)CCOc1ccc(C(O)(Cc2ccc(Cl)cc2)c2ccc(C)cc2)cc1 (stereo not given),0.744% [at 42.5 µM],–
Clc1nc2ccccc2s1,-9.22%,–
CCCCN(CCCC)CCC(O)c1cc2c(Cl)cc(Cl)cc2c2cc(C(F)(F)F)ccc12 (stereo not given),0.0306% [at 42.5 µM],–
CCC(C)c1ccccc1 (stereo not given),0.779%,–
CCOC(=O)N1CCC(=C2c3ccc(Cl)cc3CCc3cccnc32)CC1,–,inactive
CN(C)CCN1CCOCC1,6.12%,–
CCOCN(C(=O)CS(=O)(=O)O)c1c(C)cccc1CC,-1.29%,–
COc1cccc(CCc2ccccc2OCC(CN(C)C)OC(=O)CCC(=O)O)c1 (stereo not given),-2.09% [at 42.5 µM],–
CCN(CC)c1ccc(N)cc1,–,28.1 µM (active)
CCCCCCCOC(=O)c1ccc(O)cc1,–,inactive
CCCCCCCC(OC)OC,1.31% [at 42.5 µM],–
CCCCCCCCCCCCCCCCCO,2.39% [at 19 µM],–
CC(C)(c1cc(Br)c(OCCO)c(Br)c1)c1cc(Br)c(OCCO)c(Br)c1,–,53.3 µM (active)
Oc1cc2ccccc2cc1O,-0.368%,–
CCN(CC)CCSC(=O)C(c1ccccc1)c1ccccc1,-1.62% [at 42.5 µM],–
C[Si](C)(C)Cl,2.86%,–
CNCC[C@H](Oc1cccc2ccccc12)c1cccs1,-7.17% [at 42.5 µM],–
CCCCCCCCCCc1ccccc1,-0.786%,–

SMILES,"activity change, negative = cytotoxicity",Potency
CCCCNc1c(C(=O)OCC)c(C)nc2c1cnn2CC,-4.01% [at 42.5 µM],–
CCCCOC(=O)C(C)CC (stereo not given),-1.01%,–
O=C(O)CCCCCCC(=O)O,1.61%,–
CCCCCCCCCC(=O)N(C)C,0.587%,–
Cc1cccc(N(C)C)c1,0.0079%,–
CCOB(OCC)OCC,3.39%,–
COc1ccc(C#N)cc1,-16.8%,–
COc1ccccc1C=O,0.51%,–
CC(C)c1ccc(O)c(C(C)C)c1,0.584%,–
CCc1ccc(O)c(C(C)(C)C)c1,0.996%,–
CCCCOc1ccc(C(=O)CCN2CCCCC2)cc1,-5.15% [at 42.5 µM],–
C=CC(C)(CCC=C(C)C)OC(=O)/C=C/c1ccccc1 (stereo not given),4.75%,–
CCc1ccc(C)nc1,1.11%,–
O=c1cccc[nH]1,3.77%,–
CCCCCCCCCCCCN(CCO)CCO,-0.754%,–
CCOCOCC,2.23%,–
Cc1ccc2ccc3cccc4ccc1c2c34,0.723%,–
CC(=O)OC1CCCCC1,-8.69%,–
COc1cc(C(C)C)c2c(c1)S(=O)(=O)N(COc1cc(=O)n3cccc(OCCN4CCCCC4)c3n1)C2=O,4.42% [at 19 µM],–
CC(C)(C)C1=CC(=O)C=C(C(C)(C)C)C1=O,3.07%,–
